Source: PubChem
NPR1 activator = GC-A stimulated cGMP production enhancers – HEK293 GC-A cells, cGMP TR-FRET, EC30 ANP, primary screen | Atrial natriuretic peptide receptor 1 (Homo sapiens), P16066 | 0% at EC30 ANP, 100% saturating ANP | activation, % at 10 µM | 370,000 compounds, 0.14% hits | AID 1671463, 2021; in the data active = activation above about 40%
ADAM10 inh = human ADAM10 inhibitors, primary screen, biochemical, QFRET, HTS | recombinant ADAM10, EDANS/DABCYL FRET peptide cleavage, 3 h | AID 720582, 2013 | 370,000 compounds, 0.62% hits | inhibition, % at 7 µM;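 active = inhibition above a per-campaign cutoff equal to the mean of compounds falling between control-based bounds plus 3 SD, cut at about 20% in these data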
NPR2 activator = human GC-B receptor activators, primary screen, HEK293 GC-B cells, cGMP TR-FRET, EC30 CNP; 370,000 compounds, 0.11% hits; Atrial natriuretic peptide receptor 2 (Homo sapiens), P20594; 0% at EC30 CNP, 100% saturating CNP; AID 1920062, 2024; activation, % at 10 µM;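 active = activation at 10 µM reaching about 35% in either raw or pattern-adjusted values, limit read from the data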
FAS-TE inh = FAS thioesterase domain inhibitors, primary screen, biochemical, fluorescence intensity, uHTS. 360,000 compounds, 0.67% hits. AID 602261, 2012. Fatty acid synthase (Homo sapiens), P49327. inhibition, % at 15 µM. recombinant FAS-TE, OMFH fluorogenic substrate, fluorescence endpoint;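 active = compounds whose normalised, plate-corrected inhibition of enzyme fluorescence in the single-dose primary screen is 50% or more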
ADAM17 inh = ADAM17 inhibitors, primary screen, biochemical, QFRET. Disintegrin and metalloproteinase domain-containing protein 17 (Homo sapiens), P78536. recombinant ADAM17, EDANS/DABCYL FRET peptide cleavage. inhibition, % at 6.95 µM. 370,000 compounds, 0.83% hits. AID 720648, 2013;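 active = inhibition above the mean of compounds lying between control limits plus 3 SD, set per campaign, cut at about 8.5% in these data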
ADAM10 ctr = ADAM10 inhibitors, counter-screen for ADAM17 exosite inhibitor project, biochemical, FRET, human ADAM10; 2,900 compounds, 47% hits; inhibition, % at 6.95 µM; recombinant ADAM10, EDANS/DABCYL FRET peptide cleavage, 3 h; shares compounds with ADAM17 inh;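 active = mean inhibition over the triplicate runs exceeds the activity threshold set in the earlier primary screen, cut at about 20% in these data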
ADAM17 confirm = ADAM17 inhibitors, hit retest, confirmation, biochemical, QFRET peptide cleavage. recombinant ADAM17, EDANS/DABCYL QFRET peptide cleavage. AID 743257, 2014. shares compounds with ADAM17 inh. inhibition, % at 6.95 µM. 2,900 compounds, 65% hits;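 active = mean inhibition across replicates above the hit cutoff set in the primary screen, cut at about 8.5% in these data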
Hits are given with their value; n = inactive; x = no result shown. An excerpt weighted towards active compounds, which were near 2% of everything screened.

SMILES | NPR1 activator | ADAM10 inh | NPR2 activator | FAS-TE inh | ADAM17 inh | ADAM10 ctr | ADAM17 confirm
Fc1ccc(NC(=S)NC2CCN(Cc3ccccc3)CC2)cc1 | n | n | n | n | n | x | x
CC1Oc2ccccc2N(CC(=O)Nc2ccc3c(c2)OCCO3)C1=O (centres undefined) | n | n | n | n | 10.0 | n | n
c1ccc2oc(SCc3cn4ccsc4n3)nc2c1 | n | n | n | n | 9.2 | n | n
COc1cccc(-c2noc(C(C)n3nc(C)c([N+](=O)[O-])c3C)n2)c1 (centres undefined) | n | n | n | n | 13 | n | n
Nc1nc(Nc2cccc(C(F)(F)F)c2)nc(C(F)(F)F)n1 | n | n | n | n | 15 | 23 | 16
CCCCCn1nnnc1C1(C)CCCC(=O)N1Cc1ccco1 (centres undefined) | n | n | n | x | n | x | x
COc1ccc(Cl)cc1NC(=O)CN(C)C(=O)CSc1ccc2c(c1)OCCO2 | n | n | n | n | 8.9 | 25 | 15
COC(=O)c1cc(-c2ccc(C(C)=O)cc2)c(=O)n2c1CCC2 | n | n | n | x | n | x | x
CNC(=S)N1N=C(c2ccc(Br)cc2)CC1c1ccc(Br)cc1 (centres undefined) | n | n | n | n | 12 | 27 | 17
Cc1ccc(SCCC(=O)Nc2ccc(Br)c(C)c2)cc1 | n | n | n | n | 12 | 31 | 17
COc1ccc2c(CCN3C(=O)c4ccccc4C3=O)c(-c3c(CCN4C(=O)c5ccccc5C4=O)c4ccccc4n3C(=O)OC(C)(C)C)[nH]c2c1 | n | n | n | x | n | x | x
COc1ccccc1N1CCN(c2nc(N)c(C#N)c(CC#N)c2C#N)CC1 | n | n | n | n | 20 | n | 11
COC(=O)C1CN(Cc2cn(CCC3OCCO3)nn2)CCS(=O)(=O)N1Cc1ccccc1 (centres undefined) | n | n | n | x | n | x | x
COc1ccc2c(C(F)(F)F)cc(=O)oc2c1C | n | n | n | n | 9.8 | n | n
CCCC#Cc1ccc2c(c1)O[C@H](CN(C)S(=O)(=O)c1cccc(OC)c1)[C@H](C)CN([C@H](C)CO)S2(=O)=O | n | n | n | n | 9.6 | 24.6 | 12.8
CCC(=O)c1ccc(OCC(=O)OCC(=O)NC2CCCCCCC2)cc1 | n | n | n | n | 9.5 | n | 8.8
C/C(CC(=O)Nc1ccc(OCc2ccccc2)cc1)=N\NC(=O)C(=O)Nc1cccc(C)c1 | n | n | n | n | 11 | n | n
Cc1ccc(C(=O)Nc2cccc(S(=O)(=O)N3CCCCC3)c2)cc1S(=O)(=O)N1CCOCC1 | n | n | n | n | n | x | x
CC(C)CNC(=O)OCc1cn(Cc2cccc(C(F)(F)F)c2)nn1 | n | n | n | x | n | x | x
CN(C)C(=O)CCc1ccc2c3c([nH]c2c1)[C@]1(CCC2CCCC2)[C@@H](C(=O)N2CCOCC2)C[C@H](CC(=O)NCC24CC5CC(CC(C5)C2)C4)C(=O)N1CC3 | n | n | n | n | n | x | x
C#CCN(C[C@@H]1[C@@H](OC(=O)NCc2ccccc2F)[C@@H](OC(=O)NCc2ccccc2F)Cn2c(=O)n(CCCCCC)c(=O)n21)S(=O)(=O)c1ccc(C)cc1 | n | n | n | n | n | x | x
CCCCOC(=O)CCN1C(=O)/C(=C/c2ccccc2)SC1=S | n | n | n | x | n | x | x
CCN(Cc1cn(Cc2ccccc2)nn1)S(=O)(=O)c1ccccc1Br | n | n | n | x | n | x | x
O/N=C(\c1ccc(Cl)cc1Cl)c1ncc(C(F)(F)F)cc1Cl | n | n | n | n | 12 | 29 | 13
